# Measured values reported in the supplement of paper PMC12645437, “Orthogonal IMiD-Degron Pairs Induce Selective Protein Degradation in Cells” (ACS Chemical Biology, 2025).
# Whole data set: some 8,300 sequences, median “log2 fold change of degron read counts, EGFP-low vs EGFP+ sorted cells (limma voom), compound-induced degradation” near -1.1, cut for the highest 2% near 3.2. This excerpt belongs to a sample that is enriched for the highest values.
# T1: CRBN, Q96SW2
# T1 chain: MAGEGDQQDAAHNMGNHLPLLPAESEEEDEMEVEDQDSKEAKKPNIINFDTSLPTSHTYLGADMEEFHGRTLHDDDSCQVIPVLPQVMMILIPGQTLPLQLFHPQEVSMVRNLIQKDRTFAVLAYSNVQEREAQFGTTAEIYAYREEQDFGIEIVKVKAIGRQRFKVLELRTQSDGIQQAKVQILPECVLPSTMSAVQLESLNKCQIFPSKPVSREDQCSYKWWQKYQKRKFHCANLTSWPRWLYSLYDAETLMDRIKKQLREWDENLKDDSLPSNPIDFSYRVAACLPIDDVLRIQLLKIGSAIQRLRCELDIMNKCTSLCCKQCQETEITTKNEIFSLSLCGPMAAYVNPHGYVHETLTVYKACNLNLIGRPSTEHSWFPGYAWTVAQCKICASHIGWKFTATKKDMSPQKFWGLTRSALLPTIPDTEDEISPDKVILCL
# B1: 46F_47H_49D_50I_52G_53A_54C_55F_67L_, Q9UKT9 (peptide)
# chain: FHCDICGACFTQKGNLLRHIKL
# B2: 46F_47M_49D_50I_52G_53A_54C_55F_67L_, Q9UKT9 (peptide)
# chain: FMCDICGACFTQKGNLLRHIKL
# B3: 46F_47F_49D_50I_52G_53A_54C_55F_67L_, Q9UKT9 (peptide)
# chain: FFCDICGACFTQKGNLLRHIKL
# B4: 46F_47R_49D_50I_52G_53A_54C_55F_67L_, Q9UKT9 (peptide)
# chain: FRCDICGACFTQKGNLLRHIKL
# B5: 46F_47A_49D_50I_52G_53A_54C_55F_67L_, Q9UKT9 (peptide)
# chain: FACDICGACFTQKGNLLRHIKL
# B6: 46F_47C_49D_50I_52G_53A_54C_55F_67L_, Q9UKT9 (peptide)
# chain: FCCDICGACFTQKGNLLRHIKL
# B7: 46F_47S_49D_50I_52G_53A_54C_55F_67L_, Q9UKT9 (peptide)
# chain: FSCDICGACFTQKGNLLRHIKL
# B8: 46F_47E_49D_50I_52G_53A_54C_55F_67L_, Q9UKT9 (peptide)
# chain: FECDICGACFTQKGNLLRHIKL
# B9: 46F_47Y_49D_50I_52G_53A_54C_55F_67L_, Q9UKT9 (peptide)
# chain: FYCDICGACFTQKGNLLRHIKL
# B10: 46F_47Q_49D_50I_52G_53A_54C_55F_67L_, Q9UKT9 (peptide)
# chain: FQCDICGACFTQKGNLLRHIKL
# B11: 46F_47W_49D_50I_52G_53A_54C_55F_67L_, Q9UKT9 (peptide)
# chain: FWCDICGACFTQKGNLLRHIKL
# B12: 46F_47T_49D_50I_52G_53A_54C_55F_67L_, Q9UKT9 (peptide)
# chain: FTCDICGACFTQKGNLLRHIKL
# B13: 46F_47L_49D_50V_52G_53A_54Y_55F_67L_, Q9UKT9 (peptide)
# chain: FLCDVCGAYFTQKGNLLRHIKL
# B14: 46F_47S_49N_50V_52G_53A_54R_55F_67L_, Q9UKT9 (peptide)
# chain: FSCNVCGARFTQKGNLLRHIKL
# B15: 46F_47R_49N_50Q_52G_53A_54S_55F_67L_, Q9UKT9 (peptide)
# chain: FRCNQCGASFTQKGNLLRHIKL
# B16: 46F_47D_49E_50I_52G_53R_54E_55F_67L_, Q9UKT9 (peptide)
# chain: FDCEICGREFTQKGNLLRHIKL
# B17: 46F_47H_49N_50V_52G_53A_54Q_55F_67L_, Q9UKT9 (peptide)
# chain: FHCNVCGAQFTQKGNLLRHIKL
# B18: 46F_47C_49P_50I_52G_53H_54N_55F_67L_, Q9UKT9 (peptide)
# chain: FCCPICGHNFTQKGNLLRHIKL
# B19: 46F_47Y_49E_50Q_52G_53A_54H_55F_67L_, Q9UKT9 (peptide)
# chain: FYCEQCGAHFTQKGNLLRHIKL
# B20: 46F_47Q_49P_50I_52G_53A_54N_55F_67L_, Q9UKT9 (peptide)
# chain: FQCPICGANFTQKGNLLRHIKL
# B21: 46F_47M_49P_50I_52G_53A_54N_55F_67L_, Q9UKT9 (peptide)
# chain: FMCPICGANFTQKGNLLRHIKL
# B22: 46F_47F_49P_50I_52G_53A_54N_55F_67L_, Q9UKT9 (peptide)
# chain: FFCPICGANFTQKGNLLRHIKL
# B23: 46F_47N_49P_50I_52G_53A_54N_55F_67L_, Q9UKT9 (peptide)
# chain: FNCPICGANFTQKGNLLRHIKL
# B24: 46F_47S_49P_50I_52G_53A_54N_55F_67L_, Q9UKT9 (peptide)
# chain: FSCPICGANFTQKGNLLRHIKL
# B25: 46F_47L_49P_50I_52G_53A_54N_55F_67L_, Q9UKT9 (peptide)
# chain: FLCPICGANFTQKGNLLRHIKL
# B26: 46F_47T_49P_50I_52G_53A_54N_55F_67L_, Q9UKT9 (peptide)
# chain: FTCPICGANFTQKGNLLRHIKL
# B27: 46F_47Y_49P_50I_52G_53A_54N_55F_67L_, Q9UKT9 (peptide)
# chain: FYCPICGANFTQKGNLLRHIKL
# B28: 46F_47V_49P_50I_52G_53A_54N_55F_67L_, Q9UKT9 (peptide)
# chain: FVCPICGANFTQKGNLLRHIKL
# B29: 46F_47R_49P_50I_52G_53A_54N_55F_67L_, Q9UKT9 (peptide)
# chain: FRCPICGANFTQKGNLLRHIKL
# B30: 46F_47D_49P_50I_52G_53A_54N_55F_67L_, Q9UKT9 (peptide)
# chain: FDCPICGANFTQKGNLLRHIKL
# B31: 46F_47E_49P_50I_52G_53A_54N_55F_67L_, Q9UKT9 (peptide)
# chain: FECPICGANFTQKGNLLRHIKL
# Molecular target: T1, CRBN, Q96SW2
# Assay: log2 fold change of degron read counts, EGFP-low vs EGFP+ sorted cells (limma voom), compound-induced degradation; higher = more compound-induced degradation of the degron-EGFP fusion; degrons are variants of IKZF1/3 zinc finger 2; compound dose not given here
# Conditions: Jurkat, 18 h
# [1] = compound: compound 19 (5-tert-butyl-thalidomide)
# [2] = compound: compound 22 (5-morpholino-thalidomide)
# [3] = compound: compound 33 (diphenyl IMiD analogue)
# 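Further: pooled lentiviral library of zinc finger degron-EGFP fusions in mCherry-positive Jurkat cells, FACS-sorted after compound exposure, with degron abundance counted by next-generation sequencing.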
Sequence,log2 fold change of degron read counts [1],log2 fold change of degron read counts [2],log2 fold change of degron read counts [3],log2 fold change of degron read counts (compound: thalidomide)
B1,1.53,1.18,-0.205,-1.25
B2,-1.13,-0.637,1.57,-0.555
B3,3.31,3.14,1.33,-1.14
B4,-1.25,-1.11,1.03,0.116
B5,2.85,0.596,-0.194,-1.27
B6,1.6,1.36,1.87,0.543
B7,1.95,1.34,1.4,-0.055
B8,-0.944,-2.76,0.061,0.157
B9,3.33,3.42,1.9,-0.704
B10,-0.256,2.12,1.17,3.3
B11,3.31,3.65,1.33,-0.4
B12,1.04,1.6,1.21,0.886
B13,-2.05,-2.41,-1.49,-1.52
B14,0.49,0.453,-1.03,-0.0608
B15,-1.71,-2.14,-0.702,-1.17
B16,-2.21,-2.29,-2.42,-2.31

Sequence,log2 fold change of degron read counts [1],log2 fold change of degron read counts [2],log2 fold change of degron read counts [3],log2 fold change of degron read counts (compound: thalidomide)
B17,-0.612,0.00036,0.0621,-0.871
B18,-2.22,-2.17,-1.7,-1.28
B19,-0.125,0.783,0.184,-1.6
B20,0.555,2.18,2.19,3.58
B21,-0.073,1.2,2.87,1.98
B22,2.81,3.66,1.86,1.33
B23,2.14,0.903,0.95,0.651
B24,2.46,1.78,1.97,1.54
B25,0.744,0.272,1.69,1.77
B26,0.0113,2.63,1.93,2.85
B27,3.19,3.46,2.38,1.52
B28,0.327,2.63,1.9,2.81
B29,-0.337,-0.426,1.12,1.57
B30,2.63,0.285,2.3,2.15
B31,0.136,-0.0311,2.92,3.27
